Laboratory results reported in PubChem BioAssay.
A number with no mark means an inactive call. No rule for the calls is given here.

system: Aerobactin synthetase IucA (Klebsiella pneumoniae, hypervirulent); assay: IucA enzyme inhibition, biochemical, LOPAC library, absorbance readout (AID 1346212); details: IucA enzyme assay, absorbance (OD) readout; hits give low values;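 tested at 8 µM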;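 also: 100% = no compound wells and 0% = no enzyme wells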

Row | SMILES | remaining activity
1 | Nc1nc(N)c2nc(-c3ccccc3)c(N)nc2n1 | 93.9%
2 | CN/C(=C\[N+](=O)[O-])NCCSCc1ccc(CN(C)C)o1 | 101%
3 | COc1ccc(C2CNC(=O)C2)cc1OC1CCCC1 (centres undefined) | 91.4%
4 | CCCC(C(=O)OCCN(CC)CC)(c1ccccc1)c1ccccc1 | 118%
5 | Cn1cnc2c1c(=O)[nH]c(=O)n2C | 97.1%
6 | C[C@H]1c2cccc(O)c2C(O)=C2C(=O)[C@]3(O)C(O)=C(C(N)=O)C(=O)[C@@H](N(C)C)[C@@H]3[C@@H](O)[C@@H]21 | 104%
7 | OCCN1CCN(CCCN2c3ccccc3Sc3ccc(Cl)cc32)CC1 | 112%
8 | CCCCc1oc2ccccc2c1C(=O)c1cc(I)c(OCCN(CC)CC)c(I)c1 | 101%
9 | O=C(Nc1ccc([N+](=O)[O-])cc1Cl)c1cc(Cl)ccc1O | 113%
